From PubChem BioAssay AID743330 (NMMLSC, 2014) come the findings set out here.

Each structure is given as a SMILES string. The source made the active and inactive calls. The rule behind the calls is not given here.

In this assay the test system is Cdc42. Put plainly: GTPase panel EC50 shift with labeled GTP level, profiling panel, mechanism study, biochemical, four GTPases, bead flow cytometry (AID 743330). The note with it: bead-based flow cytometry, fluorescent GTP binding to GTPases. In general terms: Flow cytometry measures light scatter and fluorescence of single cells or particles in a stream.

For `CCC1(C)Cc2c(sc(NC(=S)NC(=O)c3ccccc3)c2C(=O)O)CO1` (configuration not stated), the result was inactive.
Usually EC50 stands for the concentration needed to bring the measured effect to its halfway point. For the compound `CC1(C)Cc2c(sc(NC(=S)NC(=O)c3ccc(F)cc3)c2C(=O)O)CO1`, the EC50 was 0.076 µM (active).
